Screening results deposited in PubChem by National Center for Advancing Translational Sciences (NCATS).
Shown is part of a subset that was picked to be rich in hits.
Methyltransferases: Primary Screen for Target Class Profiling of Small Molecule Inhibitors of Methyltransferases. purified enzyme, MTase-Glo SAH luminescence; hits give low values. calls only at 40 µM. actives 3.9% (n = 25,000). AID 1745853, 2022; call rule not given here
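Each enzyme was assayed with SAM and its substrate. SAH formation detected by MTase-Glo luminescence; single-point 40 uM screen[…].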
Large screens that a line does not name were inactive; ! = a repeat was not active.

C=Cc1ccc(O[C@@H]2O[C@H](CO[C@@H]3O[C@@H](C)[C@H](O)[C@@H](O)[C@H]3O)[C@@H](O)[C@H](O)[C@H]2O)cc1	none
Cc1cn(-c2cc(NC(=O)c3ccc(C)c(Nc4nccc(-c5cnccn5)n4)c3)cc(C(F)(F)F)c2)cn1	none
CCCCc1nc2c3ccccc3n(CC(=O)N3CCN(c4ccccc4F)CC3)c(=O)n2n1	none
NC(=O)c1ccccc1	none
CCc1cccc(NS(=O)(=O)c2ccc3[nH]c4c(c3c2)CCCC4)c1	none
O=C(O)/C=C/c1ccc(O)c(O[C@@H]2O[C@H](CO)[C@@H](O)[C@H](O)[C@H]2O)c1	none
C=CC(=O)Nc1cccc(Nc2nc(Nc3ccc(OCCOC)cc3)ncc2F)c1	Methyltransferases active
Cc1ccc(NC(=O)N2Cc3c(sc4c3CCCC4)-n3cccc3C2c2cccc(F)c2)cc1 (stereo not given)	none
COC(=O)c1ncn2c1C(=O)N(CCc1cccs1)C(C)(C(=O)NC1CCCC1)C2 (stereo not given)	none
C=Cc1ccc(Cn2nc3n(CCC)c(=O)c4ccc(C(=O)NC5CCCCC5)cc4n3c2=O)cc1	none
Cc1ccc(-c2n[nH]n3c2nc(=O)c2ccc(C(=O)N4CCN(c5cc(C)ccc5C)CC4)cc23)cc1	none
O=S(=O)(c1ccc(F)cc1)c1nnn2c1nc(Nc1ccc(F)cc1)c1ccccc12	none
Cc1cccc(NC(=O)Cn2c(=O)oc3cc(S(=O)(=O)NCc4ccccc4)ccc32)c1	none
Nc1nc2c(cnn2CCc2ccccc2)c2nc(-c3ccco3)nn12	Methyltransferases active
CCCn1c(C)cnc1CC1CCCN(S(=O)(=O)c2cc(OC)ccc2OC)C1 (stereo not given)	none
CCCC1c2ccc(C)n2CCN1C(=O)Nc1cc(OC)cc(OC)c1 (stereo not given)	none
Oc1cc2c(cc1O)C(c1ccccc1)CNCC2 (stereo not given)	Methyltransferases active
CC(C)Oc1ccc(CN2C(=O)c3cc4sccc4n3CC2(C)C(=O)NC2CCCCC2)cc1 (stereo not given)	none
O=C1CN(Cc2ccc(-c3ccccc3)cc2)CCN1c1ccc(Cl)nn1	none
COc1ccc(N2C(=O)c3cc(-c4cccs4)nn3CC2(C)C(=O)NC2CCCCCC2)cc1 (stereo not given)	none
COc1ccccc1CN1C(=O)c2ccc(-c3ccco3)n2CC1(C)C(=O)NC1CCCCCC1 (stereo not given)	none
Cc1ccc(CNC(=O)N2Cc3c(sc4c3CCCC4)-n3cccc3C2c2ccccc2)cc1 (stereo not given)	none
CC(C)=C1C[C@@]2(C)C(=CC1=O)CC[C@@H](O)[C@@H]2C	none
Cc1ccc(C(=O)Cn2nc3n(C(C)C)c(=O)c4ccc(C(=O)NC5CCCC5)cc4n3c2=O)c(C)c1	none
CC(C)NC(=O)c1sc(=S)n2c1[nH]c(=O)c1ccc(C(=O)NC(C)CCc3ccccc3)cc12 (stereo not given)	none
COC(=O)c1cc2n(n1)CC(C)(C(=O)NC1CCC(C)CC1)N(c1ccc(C)cc1Cl)C2=O (stereo not given)	none
O=C(NC1CC1)c1ccc2c(=O)nc3c(-c4ccc(Cl)cc4)n[nH]n3c2c1	none
CCC(C)NC(=O)c1ccc2c(=O)n(C(C)C)c3nn(CC(=O)Nc4ccc(C)cc4C)c(=O)n3c2c1 (stereo not given)	none
N[C@@H](Cc1c[nH]c2ccc(O)cc12)C(=O)O	none
CCCn1c(=O)c2ccc(Cl)cc2n2c(=O)n(CC(=O)Nc3ccc(OC)cc3)nc12	none
CCOC(=O)c1cc2n(n1)CC(C)(C(=O)NCc1ccc(F)cc1)N(Cc1cccc(OC)c1OC)C2=O (stereo not given)	none
CC(=O)Nc1cccc(-c2n[nH]c3c2CC(=O)N(CCOc2ccccc2)C3)c1	none
Clc1ccc(-c2csc(NN=C3CCCC3)n2)cc1	Methyltransferases active!
CC1CC(=O)C2=C(O1)OC1(C)CCC3C(C)(C)C4OC4C(=O)C3(C)C1C2 (stereo not given)	Methyltransferases active
CC1(C(=O)NC2CCCCC2)Cn2c(cc3sccc32)C(=O)N1Cc1ccc(Cl)cc1 (stereo not given)	none
CC(C)OCCCn1c(=O)c2ccccc2n2c(SCc3ccc(F)cc3Cl)nnc12	none
COc1ccc(CNc2nc3c(-c4ccc(Cl)cc4)nnn3c3ccccc23)cc1	none
CC(C)NC(=O)c1ccc2c(=O)n(C(C)C)c3nn(CC(=O)NC(C)(C)C)c(=O)n3c2c1	none
COc1ccc(CN2C(=O)c3cc4occc4n3CC2(C)C(=O)NC2CCCC(C)C2C)cc1 (stereo not given)	none
Cn1nccc1CN1CC2(C1)C(=O)Nc1ccccc12	none
